Assay results from ChEMBL document CHEMBL4808148, “HDAC6 screening dataset using tau-based substrate in an enzymatic assay yields selective inhibitors and activators” (2021).
About 390 (7%) of roughly 5,600 compounds showed an effect of 50% or more. This excerpt belongs to a sample that is enriched for strong results.

What follows are compounds tested against T1, Protein deacetylase HDAC6 (Homo sapiens) (UniProt Q9UBN7). Settings: at 10 µM.
T1 sequence (whole entry): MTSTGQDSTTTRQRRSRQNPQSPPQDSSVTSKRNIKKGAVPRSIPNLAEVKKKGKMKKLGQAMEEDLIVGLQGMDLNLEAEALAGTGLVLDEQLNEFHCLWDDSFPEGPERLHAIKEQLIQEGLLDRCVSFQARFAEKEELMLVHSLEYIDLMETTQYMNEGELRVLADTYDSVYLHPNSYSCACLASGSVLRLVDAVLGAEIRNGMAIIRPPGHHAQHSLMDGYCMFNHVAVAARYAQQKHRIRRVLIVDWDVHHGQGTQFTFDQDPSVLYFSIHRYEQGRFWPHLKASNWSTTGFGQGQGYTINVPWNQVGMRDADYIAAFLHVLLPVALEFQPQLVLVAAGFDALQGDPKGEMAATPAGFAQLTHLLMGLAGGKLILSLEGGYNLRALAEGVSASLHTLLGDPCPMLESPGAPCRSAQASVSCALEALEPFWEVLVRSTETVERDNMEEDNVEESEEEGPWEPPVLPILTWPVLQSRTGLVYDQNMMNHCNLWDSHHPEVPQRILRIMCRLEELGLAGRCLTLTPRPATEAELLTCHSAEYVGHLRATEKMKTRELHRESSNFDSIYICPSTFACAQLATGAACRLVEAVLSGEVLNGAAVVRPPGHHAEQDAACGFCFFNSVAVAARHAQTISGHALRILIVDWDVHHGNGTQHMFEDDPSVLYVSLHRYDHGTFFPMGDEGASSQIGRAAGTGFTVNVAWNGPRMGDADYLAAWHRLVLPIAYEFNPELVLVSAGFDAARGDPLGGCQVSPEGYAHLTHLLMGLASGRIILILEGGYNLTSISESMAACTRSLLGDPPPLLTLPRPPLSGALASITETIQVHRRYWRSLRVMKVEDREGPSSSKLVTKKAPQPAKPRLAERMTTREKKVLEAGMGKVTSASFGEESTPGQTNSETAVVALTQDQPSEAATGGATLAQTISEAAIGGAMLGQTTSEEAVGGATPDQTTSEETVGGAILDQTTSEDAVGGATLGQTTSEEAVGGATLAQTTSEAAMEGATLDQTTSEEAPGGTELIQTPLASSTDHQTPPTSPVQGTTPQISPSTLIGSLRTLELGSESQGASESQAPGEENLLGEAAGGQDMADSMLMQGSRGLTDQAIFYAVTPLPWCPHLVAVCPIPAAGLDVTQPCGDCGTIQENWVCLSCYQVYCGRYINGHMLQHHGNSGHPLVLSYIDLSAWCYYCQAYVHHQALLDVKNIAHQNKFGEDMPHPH
With `CONC(=N)c1ccc(-c2ccc(-c3ccc(C(=N)NOC)cc3)o2)cc1` the inhibition was 28.6%. `CCN(CC)CCOC(=O)C1(c2ccc([N+](=O)[O-])cc2)CCCC1` showed an inhibition of 17.3%. Work on `CN[C@@H]1[C@@H](O)[C@H](O[C@@H]2[C@@H](O)[C@H](O[C@H]3O[C@H](CN)[C@@H](O)[C@H](O)[C@H]3O)[C@@H](N)C[C@H]2NC(=O)[C@@H](O)CN)OC[C@]1(C)O` yielded an inhibition of -4.97%. `O=c1c2ccccc2nc2n1CCc1c-2[nH]c2ccccc12` showed an inhibition of 84.3%. `N[C@H](C(=O)O)c1ccc(O)c(C(=O)O)c1` showed an inhibition of -8.79%. With `CCCCCCNC(=O)n1cc(F)c(=O)[nH]c1=O` the inhibition was 5.48%. `O=C(CCCl)NCc1ccccc1` was tested, and the inhibition was -3.62%. `C[C@@H]1CCCN1CCc1cc2cc(-c3ccc(C#N)cc3)ccc2o1` gave an inhibition of 25.1%. `Cn1c(NC[C@@H](N)Cc2ccccc2)nc(-c2ccncc2)c(-c2ccc3ccccc3c2)c1=O` showed an inhibition of 0.59%. In the case of `Cc1nnsc1C(=O)Nc1ccc(-n2nc(C(F)(F)F)cc2C(F)(F)F)cc1`, the inhibition is reported as 8.76%. `O=C(O)CCCCCCCC(=O)O` gave an inhibition of 29.8%. For `NC(=O)c1cccc(-c2cc(Nc3ccc(OC(F)(F)F)cc3)ncn2)c1`, the inhibition was -8.36%. Compound `CCc1c(-c2ccccc2)c(-c2ccccc2)nn1-c1ccccc1-c1cccc(OCC(=O)O)c1` has an inhibition of 10.2%. `C[C@H]1NCc2cc(-c3ccc4c(=O)c(C(=O)O)cn(C5CC5)c4c3OC(F)F)ccc21` showed an inhibition of 14.9%. Compound `Cc1c(C)c2c(c(C)c1O)C[C@@](C)(CCC[C@H](C)CCC[C@H](C)CCCC(C)C)OC2` has an inhibition of 18.1%. `Cc1cnc(-c2ccccc2C(C)C)nc1NCc1ccc(-n2ccnn2)cc1` showed an inhibition of 23.1%. Compound `Cc1cc(Cl)ccc1OCCCC(=O)NO` has an inhibition of 98.5%. `CCCn1c(=O)c2nc(C34CC5CC(CC3C5)C4)[nH]c2n(CCC)c1=O` gave an inhibition of 2.81%. Work on `CCCCCCCC(=O)N[C@H](CN1CCCC1)[C@H](O)c1ccc2c(c1)OCCO2` yielded an inhibition of 6.2%. For `C=CC1=C(C)c2cc3[nH]c(cc4nc(cc5[nH]c(cc1n2)c(C)c5CCC(=O)O)C(CCC(=O)O)=C4C)c(C)c3C=C`, the inhibition was 21.1%. `O=C1c2ccc(Nc3ccc(F)cc3F)cc2CCc2ccc(OC[C@H](O)CO)cc21` was tested, and the inhibition was 24.2%. With `O=C(O)CN(CCN(CC(=O)O)CC(=O)O)CC(=O)O` the inhibition was -8.06%. For `CC(C)C[C@H](NC(=O)[C@H](CCc1ccccc1)NC(=O)CN1CCOCC1)C(=O)N[C@@H](Cc1ccccc1)C(=O)N[C@@H](CC(C)C)C(=O)[C@@]1(C)CO1`, the inhibition was 0.65%. For `N#Cc1cccc(C(=O)Nc2cc(-c3ccccc3)nn2-c2ccccc2)c1`, the inhibition was 70%. Compound `COc1cc2c(cc1OCCCN1CCCC1)N=C(N)C21CCC1` has an inhibition of -4.1%. Compound `O=C1c2c(O)ccc(O)c2C(=O)c2c(NCCNCCO)ccc(NCCNCCO)c21` has an inhibition of 28.6%. `CO[C@H]1CC[C@@H](C(=O)c2ccc3nc4c(cc3c2)CCCO4)CC1` gave an inhibition of 61%. Work on `Oc1cccc(Nc2ncc(F)c(Nc3cccc(O)c3)n2)c1` yielded an inhibition of -0.51%. Work on `Nc1nccc(-c2c(-c3ccc(F)cc3)ncn2C2CCCCC2)n1` yielded an inhibition of 10.1%. `CCOC(=O)c1ccc(OCCC2CCN(c3ccc(C)nn3)CC2)cc1` gave an inhibition of 19.2%. With `COc1cccc(CN(C(=O)CC(C)(C)C)[C@H]2C[C@@H](C(=O)N3CCNCC3)N(Cc3ccc4c(c3)OCO4)C2)c1` the inhibition was 2.2%. `CCN1CCN(Cc2ccc(Nc3ncc(F)c(-c4cc(F)c5nc(C)n(C(C)C)c5c4)n3)nc2)CC1` showed an inhibition of -7.99%. With `CCCCNc1ncc2c(-c3ccc(CN4CCN(C)CC4)cc3)cn([C@H]3CC[C@H](O)CC3)c2n1` the inhibition was 62.3%. `C[C@]12CCC(=O)C=C1CC[C@@H]1[C@@H]2[C@@H](O)C[C@@]2(C)[C@H]1CC[C@]2(O)C(=O)CO` showed an inhibition of 12%. With `CS(=O)(=O)c1ccc([C@@H](CC2CCCC2)C(=O)Nc2nccs2)cc1` the inhibition was -9.75%. With `CC1=C(C(=O)Nc2cc3cn[nH]c3cc2F)C(c2ccc(C(F)(F)F)cc2)CC(=O)N1` (stereo not drawn) the inhibition was 24.4%. With `O=P(O)(O)OC[C@H]1OC(O)(COP(=O)(O)O)[C@@H](O)[C@@H]1O` (stereo partly drawn) the inhibition was 8.76%. With `COc1ccc(-c2ccc(=N)n(CCCC(=O)O)n2)cc1` the inhibition was 8.71%. Work on `Cc1ccc(-n2sc(=O)n(Cc3ccc(F)cc3)c2=O)cc1` yielded an inhibition of 41.5%. For `CNc1cc2c(Nc3cccc(Br)c3)ncnc2cn1`, the inhibition was 9.09%. Work on `COc1c(OCCCN2CCOCC2)ccc2c1N=C(NC(=O)c1cnc(N)nc1)N1CCN=C21` yielded an inhibition of 8.29%. For `COc1cccc(OC)c1OCCNCC1COc2ccccc2O1` (stereo not drawn), the inhibition was -6.9%. `CCOC(=O)c1c(O)nc2cccc3c2c1-c1ccccc1C3=O` was tested, and the inhibition was 41.8%. `Cc1c(NC(=O)N2CCOCC2)ccc2c1c1ccccc1n2C(C)C` was tested, and the inhibition was 21.6%. `COc1cc(C[C@H]2c3cc(OC)c(OC)cc3CCN2C)c(Oc2cc3c(cc2OC)-c2c(OC)c(OC)cc4c2[C@H](C3)N(C)CC4)cc1OC` showed an inhibition of 33.6%. In the case of `CCOC1O[C@H]([C@@H](COCc2ccccc2)OCc2ccccc2)[C@H](OCc2ccccc2)[C@H]1O` (stereo partly drawn), the inhibition is reported as 29.1%. `C=C1/C(=C\C=C2/CCC[C@]3(C)[C@@H]([C@H](C)CCCC(C)C)CC[C@@H]23)C[C@@H](O)C[C@@H]1O` showed an inhibition of -2.44%. `Cc1c(-c2ccc(O)cc2)n(Cc2ccc(OCCN3CCCCCC3)cc2)c2ccc(O)cc12` showed an inhibition of 86.2%. Work on `COc1ccccc1OCC(O)COC(N)=O` (stereo not drawn) yielded an inhibition of 75.6%. Work on `O=C(NCC(=O)N1CCCC1)Nc1ccc2cnccc2c1` yielded an inhibition of -7.55%. `C#Cc1cccc(Nc2ncnc3cc(OCCOC)c(OCCOC)cc23)c1` was tested, and the inhibition was 32.3%. With `CCCCNNC(=O)c1ccc(Br)cc1` the inhibition was 35.4%. Work on `N#C/C(=C\c1ccc(O)c(O)c1)C(=O)Nc1ccccc1` yielded an inhibition of 89%. Compound `Cc1noc(NS(=O)(=O)c2cccc3c(N(C)C)cccc23)c1C` has an inhibition of 29.9%. `CCCn1c(=O)[nH]c(=O)c2nc[nH]c21` was tested, and the inhibition was 9.19%. For `CN(C)CCCN1c2ccccc2Sc2ccc(Cl)cc21`, the inhibition was 59.7%. For `Nc1ncnc2c1ncn2[C@@H]1O[C@H](C[C@@H](N)CC[C@H](N)C(=O)O)[C@@H](O)[C@H]1O`, the inhibition was -9.09%. Work on `O=c1[nH]nc2c3c(cccc13)N=C(CN1Cc3ccccc3C1)N2` yielded an inhibition of -8.46%. Compound `COc1cccc(OC)c1-c1cc(C(=O)N[C@@H](CC(C)C)C(=O)O)nn1-c1ccnc2cc(Cl)ccc12` has an inhibition of 6.09%. `CCN(CC)CC1CCN(c2ncc3ncnc(Nc4ccc(F)c(Cl)c4)c3n2)CC1` gave an inhibition of 22.9%. `CC(=O)Oc1c(C)cc(OCC(O)CNC(C)C)c(C)c1C` (stereo not drawn) was tested, and the inhibition was 28.4%. `O=c1cc(-c2ccc(O)cc2)oc2cc(O)cc(O)c12` was tested, and the inhibition was 97%. `O=c1c(-c2ccc(O)cc2)coc2c(C3OC(CO)C(O)C(O)C3O)c(O)ccc12` (stereo not drawn) gave an inhibition of 5.48%.
